Laboratory results: PubChem BioAssay (EPA / NIEHS)
Several values for one entry are separate records, joined by “and”; a condition that tells them apart may be missing. Equal values may be shown once. Some compounds were tested as several samples or in several runs, with calls that do not always agree. Activity calls are given as the source filed them. How the source made its calls: active means hit-call score of the fitted dose curve at least 0.9, where 1 is the maximum; inactive means score below 0.9.

Legend:
[1] = ATG_GLI_CIS: Attagene CIS-FACTORIAL HepG2 Assay for human Zinc Finger Protein GLI1 (AID 2282945); conditions: HepG2, Attagene cis-factorial reporter mRNA, GLI element; actives raise or lower the signal
Summary of the method: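 Bidirectional curve fits relative to DMSO, using reporter mRNA levels from RT-PCR plus capillary electrophoresis. Cells were HepG2 transiently carrying cis-regulated reporter constructs, harvested 24 h after dosing.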

[2] = target: Bile acid receptor (Homo sapiens) (UniProt Q96RI1); assay: ATG_IR1_CIS: Attagene CIS-FACTORIAL HepG2 Assay for human Nuclear Receptor Subfamily 1 Group H Member 4 (NR1H4), IR1 submotif (AID 2282946); conditions: IR1 reporter transcription, actives raise or lower the signal
Summary of the method: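 Cells (human HepG2) carry transiently transfected cis-promoter reporter transcription units. Compounds are incubated 24 h, total RNA is reverse-transcribed and amplified, and labelled fragments are resolved by capillary electrophoresis. Curves use DMSO as baseline.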

[3] = ATG_GRE_CIS: Attagene CIS-FACTORIAL HepG2 Assay for human Glucocorticoid Response Elements (GRE) (AID 2282947); conditions: HepG2 GRE cis-reporter, Attagene multiplex mRNA; actives raise or lower the signal
Summary of the method: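 Transient MRTU transfection of human HepG2 liver cells; cis-regulated reporters report endogenous factors. 24 h dosing → RNA isolation → RT-PCR → 6-FAM primer extension → HpaI cut → CE fragment analysis. Bidirectional fit, DMSO negative control.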

[4] = ATG_ISRE_CIS: Attagene CIS-FACTORIAL HepG2 Assay for human Interferon Regulatory Factor 1 (IRF1) binding to an Interferon-Stimulated Response Element (ISRE) (AID 2282948); conditions: HepG2 ISRE cis-reporter (Attagene), mRNA transcription readout; actives raise or lower the signal
Summary of the method: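 Transiently transfected HepG2 cells carrying cis-element reporter units, dosed 24 hours. Reporter mRNA quantified by RT-PCR, fluorescent primer extension, HpaI digestion and capillary electrophoresis. Bidirectional fitting relative to DMSO.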

[5] = ATG_M_06_CIS: Attagene CIS-FACTORIAL HepG2 Assay for M06 Transcription Factor (Internal Marker) (AID 2282950); conditions: HepG2 Attagene CIS-FACTORIAL M06 internal marker reporter; actives raise or lower the signal
Summary of the method: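 Steps: transfect HepG2 with multiplexed cis-element reporter constructs; dose chemical 24 h; extract RNA with DNase treatment; reverse-transcribe, PCR-amplify, 6-FAM label, HpaI digest; separate fragments by capillary electrophoresis. Activity fitted both directions versus DMSO.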

[6] = target: Hypoxia-inducible factor 1-alpha (Homo sapiens) (UniProt Q16665); assay: ATG_HIF1a_CIS: Attagene CIS-FACTORIAL HepG2 Assay for human Hypoxia Inducible Factor 1 (HIF1A) (AID 2282951); conditions: HepG2 Attagene cis-factorial HIF1a reporter transcription; actives raise or lower the signal
Summary of the method: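 After 24 h chemical exposure of reporter-transfected HepG2 cells, reporter cDNA was PCR-amplified, labelled by 6-FAM primer extension (2 min 95 C, 20 s 68 C, 10 min 72 C), HpaI-cut (2 h, 37 C) and analysed by CE.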

[7] = target: Hepatocyte nuclear factor 6 (Homo sapiens) (UniProt Q9UBC0); assay: ATG_HNF6_CIS: Attagene CIS-FACTORIAL HepG2 Assay for human Hepatocyte Nuclear Factor 6 (HNF6) (AID 2282952); conditions: HepG2 Attagene cis-factorial HNF6 reporter transcription; actives raise or lower the signal
Summary of the method: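 Reporter mRNA induction or loss in HepG2 after 24 h exposure; transient cis-MRTU transfection; fragments quantified by capillary electrophoresis; bidirectional analysis, DMSO as negative control.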

[8] = target: Heat shock factor protein 1 (Homo sapiens) (UniProt Q00613); assay: ATG_HSE_CIS: Attagene CIS-FACTORIAL HepG2 Assay for human Heat Shock Transcription Factor 1 (HSE) (AID 2282953); conditions: HepG2 HSE cis-reporter, Attagene RNA transcription; actives raise or lower the signal
Summary of the method: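 Cells were transfected with cis-element-driven reporter constructs, dosed for 24 h, then total RNA was reverse-transcribed and reporter cDNA amplified, FAM-labelled and digested with HpaI. Fragments were resolved by capillary electrophoresis; gain or loss was fitted against DMSO.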

[9] = ATG_MRE_CIS: Attagene CIS-FACTORIAL HepG2 Assay for human Metal Responsive Element (MRE) (AID 2282954); conditions: HepG2 MRE cis-reporter transcription, Attagene multiplex; actives raise or lower the signal
Summary of the method: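 Transient MRTU transfection of HepG2 (FuGene 6); 24 h dosing; total RNA → oligo(dT) RT, PCR, 6-FAM primer extension, HpaI cut, CE. Bidirectional fit vs DMSO.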

[10] = ATG_PBREM_CIS: Attagene CIS-FACTORIAL HepG2 Assay for human Phenobarbital-responsive Enhancer Module (PBREM) (AID 2282955); conditions: HepG2 PBREM cis-reporter, Attagene multiplexed transcription; actives raise or lower the signal
Summary of the method: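 Measures endogenous factor action on a phenobarbital-responsive enhancer module. HepG2 transiently carrying cis reporters, 24 h treatment, mRNA read-out by RT-PCR plus capillary electrophoresis.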

[11] = target: Paired box protein Pax-6 (Homo sapiens) (UniProt P26367); assay: ATG_Pax6_CIS: Attagene CIS-FACTORIAL HepG2 Assay for human Paired Box 6 (PAX6) (AID 2282956); conditions: HepG2 CIS-FACTORIAL PAX6 reporter transcription, RNA readout; actives raise or lower the signal
Summary of the method: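 HepG2 cells transiently transfected with cis-promoter-driven multiplexed reporter units sensing endogenous transcription factor activity; 24 h chemical exposure. Reporter mRNA quantified by RT-PCR, 6-FAM labelling, HpaI digestion and capillary electrophoresis; bidirectional fit versus DMSO baseline.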

[12] = ATG_PXRE_CIS: Attagene CIS-FACTORIAL HepG2 Assay for human Pregnane X Receptor Element (PXRE) (AID 2282957); conditions: HepG2 Attagene CIS-FACTORIAL PXRE reporter, mRNA; actives raise or lower the signal
Summary of the method: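 Transiently transfected HepG2 cells were dosed and incubated for 24 h. RNA was then isolated, DNase-treated, reverse-transcribed and reporter sequences amplified. Labeled, HpaI-digested fragments were quantified by capillary electrophoresis against DMSO.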

[13] = ATG_RORE_CIS: Attagene CIS-FACTORIAL HepG2 Assay for human RAR-related Orphan Receptor Element (RORE) (AID 2282959); conditions: HepG2 Attagene cis-factorial RORE reporter, mRNA; actives raise or lower the signal
Summary of the method: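 A 24-hour exposure of transfected HepG2 hepatoma cells precedes RNA isolation and reporter RT-PCR. Labeled products are digested with HpaI and resolved by capillary electrophoresis, with gain or loss of signal scored relative to DMSO.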

[14] = ATG_Sox_CIS: Attagene CIS-FACTORIAL HepG2 Assay for human SRY-box transcription factor (SOX) (AID 2282960); conditions: HepG2 Attagene cis-factorial SOX reporter, mRNA; actives raise or lower the signal
Summary of the method: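 HepG2, cis reporter units, 24 h exposure. Reporter mRNA: RT-PCR → FAM labelling → HpaI → CE fluorescence. Bidirectional fit vs DMSO.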

[15] = target: Transcription factor Sp1 (Homo sapiens) (UniProt P08047); assay: ATG_Sp1_CIS: Attagene CIS-FACTORIAL HepG2 Assay for human Specificity Protein 1 (Sp1) (AID 2282961); conditions: HepG2 Sp1 cis-reporter transcription, actives raise or lower the signal
Summary of the method: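 Liver-derived HepG2 cells, cis-element reporter library, 24 h treatment; RNA isolated, cDNA amplified with reporter-specific primers, FAM-labeled fragments sized on capillary analyzer. DMSO baseline, bidirectional curve fit.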

[16] = ATG_SREBP_CIS: Attagene CIS-FACTORIAL HepG2 Assay for human Sterol Regulatory Element Binding (SREBP) (AID 2282962); conditions: HepG2 Attagene cis-factorial SREBP reporter, mRNA; actives raise or lower the signal
Summary of the method: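 HepG2 cells transiently transfected with multiplexed cis-promoter reporter units sensing endogenous transcription factors; reporter mRNA measured 24 h after dosing by RT-PCR, 6-FAM labeling, HpaI digestion and capillary electrophoresis. Bidirectional fit versus DMSO.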

[17] = target: Signal transducer and activator of transcription 3 (Homo sapiens) (UniProt P40763); assay: ATG_STAT3_CIS: Attagene CIS-FACTORIAL HepG2 Assay for human Signal Transducer and Activator of Transcription 3 (STAT3) (AID 2282963); conditions: HepG2, Attagene cis-factorial STAT3 reporter transcription; actives raise or lower the signal
Summary of the method: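 Endogenous STAT3-responsive cis-element activity was read in transiently transfected HepG2 cells after 24 h treatment. Reporter transcripts were quantified via RT-PCR and capillary electrophoresis, with DMSO as negative control and bidirectional curve fitting.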

[18] = ATG_TA_CIS: Attagene CIS-FACTORIAL HepG2 Assay for human TA Basal Promoter (AID 2282964); conditions: HepG2 Attagene CIS-factorial TA basal promoter reporter; actives raise or lower the signal
Summary of the method: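 Steps: transfect HepG2 with MRTUs; dose 24 h; isolate RNA, DNase-treat, reverse-transcribe; PCR and FAM-label reporter cDNA; digest with HpaI 2h at 37 C; run capillary electrophoresis. Activity fitted both directions against DMSO.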

[19] = ATG_M_32_CIS: Attagene CIS-FACTORIAL HepG2 Assay for M32 Transcription Factor (Internal Marker) (AID 2282949); conditions: HepG2 Attagene cis-factorial M32 reporter, mRNA; actives raise or lower the signal;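 further: background control marker of the multiplexed CIS panel rather than a real target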
Summary of the method: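 Fluorescent capillary electrophoresis peaks of HpaI-digested, FAM-labelled RT-PCR reporter products give the signal. Source: transiently transfected human liver HepG2 cells, 24 h after chemical dosing; bidirectional fitting against DMSO.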

[20] = ATG_PPRE_CIS: Attagene CIS-FACTORIAL HepG2 Assay for human Peroxisome Proliferator-activated Response Element (PPRE) (AID 2282958); conditions: HepG2 PPRE cis-element reporter, Attagene transcription factor profiling; actives raise or lower the signal
Summary of the method: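 PPRE activity in HepG2: transient cis-reporter transfection, 24 h compound incubation, reporter mRNA by RT-PCR and CE fluorescence; gain/loss fitted against DMSO.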

Measured: AC50

Sequence of Hepatocyte nuclear factor 6 (Homo sapiens) (Q9UBC0 whole entry, looked up, the tested form may be a part): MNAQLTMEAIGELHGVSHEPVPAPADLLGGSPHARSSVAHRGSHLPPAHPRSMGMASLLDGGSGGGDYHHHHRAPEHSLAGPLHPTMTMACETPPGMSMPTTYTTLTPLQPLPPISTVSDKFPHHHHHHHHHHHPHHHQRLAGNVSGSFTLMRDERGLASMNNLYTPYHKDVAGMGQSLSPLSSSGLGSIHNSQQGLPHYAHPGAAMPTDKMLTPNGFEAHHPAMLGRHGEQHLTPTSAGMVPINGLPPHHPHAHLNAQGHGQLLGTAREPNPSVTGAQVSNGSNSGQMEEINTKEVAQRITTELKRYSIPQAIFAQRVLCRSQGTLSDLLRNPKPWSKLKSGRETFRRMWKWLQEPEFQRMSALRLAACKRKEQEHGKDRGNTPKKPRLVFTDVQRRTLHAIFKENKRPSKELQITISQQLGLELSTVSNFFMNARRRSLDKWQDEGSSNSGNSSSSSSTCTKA
Sequence of Bile acid receptor (Homo sapiens) (Q96RI1 whole entry, looked up, the tested form may be a part): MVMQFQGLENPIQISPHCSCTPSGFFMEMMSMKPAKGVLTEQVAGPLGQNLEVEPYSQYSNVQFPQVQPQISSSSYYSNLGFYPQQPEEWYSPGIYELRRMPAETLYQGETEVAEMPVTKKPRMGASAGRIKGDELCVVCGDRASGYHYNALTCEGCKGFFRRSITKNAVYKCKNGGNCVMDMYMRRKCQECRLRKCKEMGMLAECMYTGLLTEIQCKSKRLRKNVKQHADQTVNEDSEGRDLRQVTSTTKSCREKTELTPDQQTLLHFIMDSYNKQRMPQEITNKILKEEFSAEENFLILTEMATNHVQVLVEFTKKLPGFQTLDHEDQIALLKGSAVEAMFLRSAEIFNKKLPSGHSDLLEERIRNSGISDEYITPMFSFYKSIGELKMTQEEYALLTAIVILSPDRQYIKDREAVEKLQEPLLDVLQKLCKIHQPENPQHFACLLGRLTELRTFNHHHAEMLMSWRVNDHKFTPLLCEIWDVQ
Sequence of Heat shock factor protein 1 (Homo sapiens) (Q00613 whole entry, looked up, the tested form may be a part): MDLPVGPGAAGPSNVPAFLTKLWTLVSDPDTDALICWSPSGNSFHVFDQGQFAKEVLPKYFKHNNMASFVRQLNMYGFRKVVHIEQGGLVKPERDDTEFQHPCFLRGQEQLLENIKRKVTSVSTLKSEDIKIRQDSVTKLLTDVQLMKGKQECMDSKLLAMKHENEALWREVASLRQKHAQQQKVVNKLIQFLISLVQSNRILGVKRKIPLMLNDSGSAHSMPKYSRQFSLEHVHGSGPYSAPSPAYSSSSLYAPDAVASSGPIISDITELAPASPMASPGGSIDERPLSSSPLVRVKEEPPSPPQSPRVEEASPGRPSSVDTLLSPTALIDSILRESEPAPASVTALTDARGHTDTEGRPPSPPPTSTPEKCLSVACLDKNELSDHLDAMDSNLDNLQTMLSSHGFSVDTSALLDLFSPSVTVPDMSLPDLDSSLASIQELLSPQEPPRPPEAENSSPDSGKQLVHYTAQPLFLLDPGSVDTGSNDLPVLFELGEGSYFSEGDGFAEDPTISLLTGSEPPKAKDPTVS
Sequence of Signal transducer and activator of transcription 3 (Homo sapiens) (P40763 whole entry, looked up): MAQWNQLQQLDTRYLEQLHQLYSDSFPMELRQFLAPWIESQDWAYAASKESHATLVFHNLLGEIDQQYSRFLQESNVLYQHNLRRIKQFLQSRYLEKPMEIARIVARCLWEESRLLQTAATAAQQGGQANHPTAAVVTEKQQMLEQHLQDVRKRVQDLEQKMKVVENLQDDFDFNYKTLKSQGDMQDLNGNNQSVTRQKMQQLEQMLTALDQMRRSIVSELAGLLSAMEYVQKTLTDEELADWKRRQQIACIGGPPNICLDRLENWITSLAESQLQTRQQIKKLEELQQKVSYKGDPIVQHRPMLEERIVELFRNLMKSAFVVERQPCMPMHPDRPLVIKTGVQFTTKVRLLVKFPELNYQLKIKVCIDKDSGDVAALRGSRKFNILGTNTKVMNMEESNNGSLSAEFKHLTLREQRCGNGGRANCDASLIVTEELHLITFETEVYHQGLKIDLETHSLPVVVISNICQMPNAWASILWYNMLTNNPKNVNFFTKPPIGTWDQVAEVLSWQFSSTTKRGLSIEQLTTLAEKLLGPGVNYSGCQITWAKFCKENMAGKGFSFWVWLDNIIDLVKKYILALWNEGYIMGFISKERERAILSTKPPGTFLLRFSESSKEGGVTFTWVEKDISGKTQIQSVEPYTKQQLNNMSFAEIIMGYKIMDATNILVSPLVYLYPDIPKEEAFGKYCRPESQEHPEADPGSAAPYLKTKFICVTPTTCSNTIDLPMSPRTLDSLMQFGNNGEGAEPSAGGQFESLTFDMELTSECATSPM
Sequence of Paired box protein Pax-6 (Homo sapiens) (P26367 whole entry, looked up): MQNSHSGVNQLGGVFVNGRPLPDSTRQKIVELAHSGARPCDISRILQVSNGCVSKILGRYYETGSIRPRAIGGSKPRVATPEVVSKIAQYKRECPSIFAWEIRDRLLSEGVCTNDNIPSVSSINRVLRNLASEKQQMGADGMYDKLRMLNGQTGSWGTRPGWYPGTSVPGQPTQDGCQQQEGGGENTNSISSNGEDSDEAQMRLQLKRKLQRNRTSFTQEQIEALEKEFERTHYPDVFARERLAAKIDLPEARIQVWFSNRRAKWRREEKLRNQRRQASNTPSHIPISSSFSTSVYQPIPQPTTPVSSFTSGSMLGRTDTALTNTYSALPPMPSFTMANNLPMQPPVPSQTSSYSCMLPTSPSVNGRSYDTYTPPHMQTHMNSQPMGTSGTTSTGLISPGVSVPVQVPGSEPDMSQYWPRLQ
Sequence of Transcription factor Sp1 (Homo sapiens) (P08047 whole entry, looked up, the tested form may be a part): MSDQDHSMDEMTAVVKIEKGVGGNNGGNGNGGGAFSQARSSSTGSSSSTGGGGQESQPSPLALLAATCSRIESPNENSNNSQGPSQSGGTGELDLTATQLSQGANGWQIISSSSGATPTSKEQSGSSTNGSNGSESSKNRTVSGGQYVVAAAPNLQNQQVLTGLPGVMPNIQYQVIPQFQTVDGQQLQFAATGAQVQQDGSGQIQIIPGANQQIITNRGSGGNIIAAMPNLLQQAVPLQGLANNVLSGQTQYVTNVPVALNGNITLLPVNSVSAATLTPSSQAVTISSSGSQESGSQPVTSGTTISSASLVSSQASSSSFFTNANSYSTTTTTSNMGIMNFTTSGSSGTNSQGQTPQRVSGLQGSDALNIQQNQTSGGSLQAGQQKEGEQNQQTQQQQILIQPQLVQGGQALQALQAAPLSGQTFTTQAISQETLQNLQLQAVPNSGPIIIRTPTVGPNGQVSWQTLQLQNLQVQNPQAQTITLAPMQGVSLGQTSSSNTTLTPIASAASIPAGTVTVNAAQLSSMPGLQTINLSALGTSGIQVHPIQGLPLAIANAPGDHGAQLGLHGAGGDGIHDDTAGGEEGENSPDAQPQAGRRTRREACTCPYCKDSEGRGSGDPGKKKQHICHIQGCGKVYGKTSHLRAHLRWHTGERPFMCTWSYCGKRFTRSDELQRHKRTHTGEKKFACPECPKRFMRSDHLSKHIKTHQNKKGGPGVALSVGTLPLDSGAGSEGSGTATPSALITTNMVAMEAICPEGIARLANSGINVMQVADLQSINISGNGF
Sequence of Hypoxia-inducible factor 1-alpha (Homo sapiens) (Q16665 whole entry, looked up): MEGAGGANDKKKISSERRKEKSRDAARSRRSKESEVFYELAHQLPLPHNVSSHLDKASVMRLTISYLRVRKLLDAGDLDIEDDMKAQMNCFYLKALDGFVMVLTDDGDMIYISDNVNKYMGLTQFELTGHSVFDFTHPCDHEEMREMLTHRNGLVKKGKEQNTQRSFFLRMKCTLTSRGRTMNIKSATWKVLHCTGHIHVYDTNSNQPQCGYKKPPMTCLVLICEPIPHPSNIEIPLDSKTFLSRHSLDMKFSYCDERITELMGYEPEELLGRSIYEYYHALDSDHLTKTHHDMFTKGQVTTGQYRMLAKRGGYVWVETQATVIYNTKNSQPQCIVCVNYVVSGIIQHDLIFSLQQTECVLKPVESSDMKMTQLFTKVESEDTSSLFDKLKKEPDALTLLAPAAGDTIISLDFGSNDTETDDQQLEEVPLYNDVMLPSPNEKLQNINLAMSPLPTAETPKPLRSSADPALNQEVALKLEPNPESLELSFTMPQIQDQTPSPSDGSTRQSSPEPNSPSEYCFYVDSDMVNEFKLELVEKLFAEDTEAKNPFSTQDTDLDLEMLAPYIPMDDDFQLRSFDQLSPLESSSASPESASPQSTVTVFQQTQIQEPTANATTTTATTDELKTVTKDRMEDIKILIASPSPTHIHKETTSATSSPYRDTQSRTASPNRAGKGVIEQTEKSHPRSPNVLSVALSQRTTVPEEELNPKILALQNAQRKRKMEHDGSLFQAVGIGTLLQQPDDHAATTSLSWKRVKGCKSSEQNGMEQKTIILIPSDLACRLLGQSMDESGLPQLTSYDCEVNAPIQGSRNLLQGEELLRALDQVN

CCCCCCCCCCCCCCCS(=O)(=O)Oc1ccccc1
active: [12] 0.778 µM
not listed: [19] | [20]
inactive: all other assays above

NC(=O)N1C(=O)C(C(=O)c2cc(Cl)cs2)c2cc(F)c(Cl)cc21 (stereo unspecified)
active: [6] 6.79 µM | [9] 14.9 µM | [10] 11 µM | [12] 4.07 µM | [13] 13.7 µM | [16] 4.78 µM
inactive: all other assays above

c1ccc2cc3c(ccc4ccccc43)cc2c1
inactive: [1] | [2] | [4] | [5] | [7] | [8] | [9] | [11] | [12] | [13] | [14] | [15] | [16] | [17] | [18]
active: [2] 621 nM and 25.4 µM and 1.92 µM | [8] 120 µM | [12] 8.53 µM and 20.8 µM | [13] 1.44 µM

CCCOC(=O)c1ccc(O)cc1
inactive: [1] | [2] | [3] | [4] | [19] | [5] | [7] | [8] | [9] | [10] | [11] | [20] | [13] | [14] | [15] | [16] | [17] | [18]
active: [9] 100 µM | [11] 142 µM | [12] 34.2 µM and 60 µM | [20] 77.5 µM | [13] 128 µM | [16] 26.4 µM | [18] 162 µM

CC(=O)CC(C)(C)O
active: [12] 25 µM
inactive: [1] | [2] | [3] | [4] | [19] | [5] | [7] | [8] | [9] | [11] | [12] | [20] | [13] | [14] | [15] | [16] | [17] | [18]

FC(F)(I)C(F)(F)C(F)(F)C(F)(F)C(F)(F)C(F)(F)I
active: [3] 18.1 µM | [11] 16 µM | [18] 16 µM
inactive: all other assays above
